# Reference: the supplement of paper PMC10105736
# A number with no mark means an inactive call.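 Rule for the calls: active = MAPPIT score above the 99th percentile of random reference set scores in the same batch; inactive = at or below it.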
# B1: sel (protein)
# chain: MLTKALILFGLLALAQGYSFTSREVKCHVCKAVVTELEEAIAKEDPHKMADVSGFRLDAQGNSISKKVRLVKSEMFLTELMEKICEKMDDYLKATYKSNGKFTLLKMIINGQMNPDSSLVDFVQDGDLNKSLGHFCNEVLEDNDEIFVKAFQAEELGNDLDIKICSEQASYCDESPVQEEYDFDGKEEL
# B2: Nep3 (protein)
# chain: MTRYKQTEFTEDDSSSIGGIQLNEATGHTGMQIRYHTARATWNWRSRNKTEKWLLITTFVMAITIFTLLIVLFTDGGSSDATKHVLHVQPHQKDCPSGNELPCLNKHCIFASSEILKSIDVTVDPCDDFYGYSCNQWIKNNPIPEGKSTWGTFGKLEQMNQLIIRNVLEKPAKSFKSDAERKAKVYYESCLDADEHMEKLGAKPMNDLLLQIGGWNVTKSGYNVANWTMGHTLKILHNKYNFNCLFGWAIGEDDKNSSRHVIQIDQGGLTLPTADYYNNKTDNHRKVLNEYIEYMTKVCVLLGANESDARAQMIGVINFEKKLANITIPLEDRRNEEAMYHPMQLRQLSKLAPFLNWTDHFDNAMQMVGRRVTDDEVVVVYAPDFLKNLSDIILKMEQTEEGKITLNNYLVWQAVRTLTSCLSKPFRDAYKGVRKALMGSDGGEEIWRYCVSDTNNVVGFAVGAIFVRQAFHGESKPAAEQMIAEIREAFKMNLQNLTWVDKQTREKAIEKANQISDMIGFPDYILDPVELDKKYAELNITPNAYFENNIQVAIYNLKSNLKRLDQPVNKTNWGMTPQTVNAYYTPTKNQIVFPAGILQTPFFDINNPKSLNFGAMGVVMGHELTHAFDDQGREYDKFGNINRWWDSKSIERFNEKSECIARQYSGYKMNGRTLNGKQTLGENIADNGGLKAAYHAYQRTKSDRDVDILKLPGLNLTHSQLFFVSFAQVWCSSTTDETNLLQMEKDPHSPSQFRVIGTLSNMKEFAEVFQCKPGKRMNPTEKCEVW
# B3: aph-1 (protein)
# chain: MTLPEFFGCTFIAFGPPFALFVFTIANDPVRIIILIAAAFFWLLSLLISSLWYALIPLKEFLAFGVVFSVCFQEAFRYIIYRILRSTEQGLHAVAEDTRVTDNKHILAYVSGLGFGIISGMFALVNVLADMSGPGTMGLKGGTELFFVTSAAQALSIILLHTFWSVIFFNAFDTNNYIHIGYVVFSHLFVSLITLLNANELYTTTLLINYLVTILTGVLAFRVAGGTSRSFRKFITCQ
# B4: Gel (protein)
# chain: MDASGAATMAVLSSLLVFLALSSSLCSAGTLNARPAFPVQSGEIQPSGQNSKQAARRVMHPSFANAGRTPGLEIWRIENFEPVIYPKTNYGKFYTGDSFIVLNTIENKKDKKLSWDVHFWLGLETSTDEAGAAAILTVQLDDLLNGGPVQHREVQDHESQLFLSYFKNGIRYEQGGVGTGFKHVETNAQGETRLFQVKGKRNVRVRQVNLSVSSMNTGDCFILDAGSDIYVYVGSQAKRVEKLKAISAANQIRDQDHNGRARVQIVDDFSTDADKQHFFDVLGSGSADQVPDESTADEDSAFERTDAAAVSLYKVSDASGKLKVDIIGQKPLTQAMLDTRECFILDTGSGIFVWVGKGATQKEKTDAMAKAQEFLRTKKYPAWTQIHRIVEGSESAPFKQYFDTWRDAGMSHSRLIRSALGIGSDELLNDDEIDSVVTQLKKSGGRAFGFMPDHGQNVIETITQYVAKPGSDEIVVSTVPFDEKLPLLGFASYVLTYNYEANNGDTGSLTYVWHGVKASAAARKRAFEEGLVGSKDGLLVQTNQGHEPRHFYKIFKGKLLTSFTALPVTAQLFRIRGTVESDVHASEVAADSSSLASSDAFVLHSGKSHKIYIWNGLGASAFEKQAAVDRFSDYWDDVELEQVEEGAEPDEFWEELNGEGQYDRSLGDDGAPLLESRLFHCHLSSGGFLKVEEVAQYEQEDLDSDDIMLLDAGDEIYLWVGYGVSEEENGKLLDTAKLYFNLEPTARSFDTVSIIRVPQGKEPRVFKRMFPNWDDNYWQNQPSYEDMKQLVIDANNEV
# B5: eEF5 (protein)
# chain: MAELDDQFETTDSGASTTYPMQCSALRKNGFVMLKSRPCKIVEMSTSKTGKHGHAKVHMVGIDIFSNKKYEDICPSTHNMDVPNVKREDLQLIAISDDSFLTLMTESGDLREDLKVPEGELGEQLRLDFDSGKDLLCTVLKACGEECVIAIKTNTALDK
# B6: RhoGAP68F (protein)
# chain: MDAHSRFAPRLPGPAINPIVDNSDEPQPSLSDLHDFEPKLEFDDTELLAPSPLEKDVMVGDFVLAEDPELEPEEDVNPLEDDFEDQLREQSENFQTPRNKCDFLGTDKQGRHIFGIYASRFPEKSQLEGFVREIIKEIEPFVENDYILVYFHQGLKEDNKPSAQFLWNSYKELDRNFRKNLKTLYVVHPTWFIRVIWNFFSPFISDKFRKKLVYISSLDELRQALGLNKLKLPDNICDLDDKLNPSRKPSTPPPSSNINASRQQQHKMATTHQFGVPLKFIVMNSPCLNSIPPIVRKCVDSLSITGVIDTEGIFRRSGNHSEIMALKERVNRGEDVDLKSVNVHVIAGLLKSFLRDLAEPLLTFELYEDVTGFLDWPKEERSRNVTQLIREKLPEENYELFKYIVEFLVRVMDCEDLNKMTSSNLAIVFGPNFLWSRSTSTSLEEIAPINAFVDFVLQNHKDIYLIDVNQRTVSVD
# B7: trbd (protein)
# chain: MCDTKDDAQKWKCETCTYENYPSSLKCTMCQASKPLLNEDIFRLSPAQESCTVAEEAAAVEVAVMSPTPSSTCYSLQPQSQARQSNVADSEKWPCKVCTYLNWPRSLRCVQCCTKRGGEAIERGKKDMDNEADGDRAGEALQALRISGSEENLANKPVQLIGATASHRLSLSRGIDDATHLNNLANASHNQSQSQHRQPVLQQQMQLQLQPQQQRESSSSAAVPPQQQKQCYVSKWACNSCTYENWPRSIKCSMCGKTREREISGSQNDLHASSSLNSQEENQQQLQQPNVDTVSVNNSFNKKHIYQLGSSETINNCDTLQERQERRQRQIRRQVDWQWLNACLGVVENNYSAVEAYLSCGGNPARSLTSTEIAALNRNSAFDVGHTLIHLAIRFHREEMLPMLLDQISGSGPGIKRVPSYVAPDLAADIRRHFANTLRLRKSGLPCHYVQKHATFALPAEIEELPIPIQEQLYDELLDRDAQKQLETPPPALNWSLEITARLSSRMFVLWNRSAGDCLLDSAMQATWGVFDRDNILRRALADTLHQCGHVFFTRWKEYEMLQASMLHFTLEDSQFEEDWSTLLSLAGQPGSSLEQLHIFALAHILRRPIIVYGVKYVKSFRGEDIGYARFEGVYLPLFWDQNFCTKSPIALGYTRGHFSALVPMEPFTRIDGRRDDVEDVTYLPLMDCELKLLPIHFLTQSEVGNEESMMRQWLDVCVTDGGLLVAQQKLSKRPLLVAQMLEEWLNHYRRIAQVITAPFIRRPQITHYSSDGDSDEE
# B8: Spt6 (protein)
# chain: MAEFLDSEAEESEEEEELDVNERKRLKKLKAAVSDSSEEEEDDEERLREELKDLIDDNPIEEDDGSGYDSDGVGSGKKRKKHEDDDLDDRLEDDDYDLIEENLGVKVERRKRFKRLRRIHDNESDGEEQHVDEGLVREQIAEQLFDENDESIGHRSERSHREADDYDDVDTESDADDFIVDDNGRPIAEKKKKRRPIFTDASLQEGQDIFGVDFDYDDFSKYEEDDYEDDSEGDEYDEDLGVGDDTRVKKKKALKKKVVKKTIFDIYEPSELKRGHFTDMDNEIRKTDIPERMQLREVPVTPVPEGSDELDLEAEWIYKYAFCKHTVSEQEKPESREKMRKPPTTVNKIKQTLEFIRNQQLEVPFIAFYRKEYVKPELNIDDLWKVYYYDGIWCQLNERKRKLKVLFEKMRQFQLDTLCADTDQPVPDDVRLILDSDFERLADVQSMEELKDVHMYFLLNYSHELPRMQAEQRRKAIQERREAKARRQAAAAENGDDAAEAIVVPEPEDDDDPELIDYQLKQASNSSPYAVFRKAGICGFAKHFGLTPEQYAENLRDNYQRNEITQESIGPTELAKQYLSPRFMTTDEVIHAAKYVVARQLAQEPLLRKTMREVYFDRARINIRPTKNGMVLIDENSPVYSMKYVAKKPVSDLFGDQFIKLMMAEEEKLLEITFLEEFEGNACANGTPGDYVEESKALYQLDQFAKHVQEWNKLRAECVQLALQKWVIPDLIKELRSTLHEEAQQFVLRSCTGKLYKWLKVAPYKPQLPPDFGYEEWSTLRGIRVLGLAYDPDHSVAAFCAVTTVEGDISDYLRLPNILKRKNSYNLEEKAQKLADLRKLSDFIKMKKPHIVVIGAESRDAQNIQADIKEILHELETSEQFPPIEVEIIDNELAKIYANSKKGESDFKEYPPLLKQAASLARKMQDPLVEYSQLCDADDEILCLRYHPLQERVPREQLLEQLSLQFINRTSEVGLDINLMVQNSRTINLLQYICGLGPRKGQALLKLLKQSNQRLENRTQLVTVCHLGPRVFINCSGFIKIDTSSLGDSTEAYVEVLDGSRVHPETYEWARKMAIDAMEYDDEETNPAGALEEILESPERLKDLDLDAFAVELERQGFGSKSITLYDIRNELSCLYKDYRTPYTKPSAEELFDMLTKETPDSFYVGKCVTAMVTGFTYRRPQGDQLDSANPVRLDSNESWQCPFCHKDDFPELSEVWNHFDANACPGQPSGVRVRLENGLPGFIHIKNLSDRQVRNPEERVRVSQMIHVRIIKIDIDRFSVECSSRTADLKDVNNEWRPRRDNYYDYVTEEQDNRKVSDAKARALKRKIYARRVIAHPSFFNKSYAEVVAMLAEADQGEVALRPSSKSKDHLTATWKVADDIFQHIDVREEGKENDFSLGRSLWIGTEEFEDLDEIIARHIMPMALAARELIQYKYYKPNMVTGDENERDVMEKLLREEKANDPKKIHYFFTASRAMPGKFLLSYLPKTKVRHEYVTVMPEGYRFRGQIFDTVNSLLRWFKEHWLDPTATPASASASNLTPLHLMRPPPTISSSSQTSLGPQAPYSVTGSVTGGTPRSGISSAVGGGGSSAYSITQSITGYGTSGSSAPGAGVSSSHYGSSSTPSFGAINTPYTPSGQTPFMTPYTPHASQTPRYGHNVPSPSSQSSSSQRHHYGSSSGTGSTPRYHDMGGGGGGGVGGGGGSNAYSMQPHHQQRAKENLDWQLANDAWARRRPQQHQSHQSYHAQQQHHHSQQQPHMGMSMNMGITMSLGRGTGGGGGGGYGSTPVNDYSTGGGHNRGMSSKASVRSTPRTNASPHSMNLGDATPLYDEN
# Assays:
# Assay in all cases: MAPPIT interaction score (arbitrary units); higher = stronger binary interaction signal, active = hit call of the paper
# CG1532 = conditions: MAPPIT configuration: N-N; pair source set: Finley_Y2H
# CG7560 = conditions: MAPPIT configuration: N-N; pair source set: Finley_Y2H
# CG15347 = conditions: MAPPIT configuration: N-C; pair source set: screen_3
# CG15369 = conditions: MAPPIT configuration: N-N; pair source set: Finley_Y2H
# CG32548 = conditions: MAPPIT configuration: N-N; pair source set: Finley_Y2H
# CG15443 = conditions: MAPPIT configuration: N-N; pair source set: Curagen_low_conf
# Gs1 = conditions: MAPPIT configuration: N-N; pair source set: DPIM
# Mpp6 = conditions: MAPPIT configuration: N-N; pair source set: DPIM
# CG15449 = conditions: MAPPIT configuration: N-N; pair source set: Finley_Y2H
# CG5946 = conditions: MAPPIT configuration: N-N; pair source set: Finley_Y2H
# PHDP = conditions: MAPPIT configuration: N-N; pair source set: Finley_Y2H
# Prim2 = conditions: MAPPIT configuration: N-N; pair source set: Finley_Y2H
# CG15482 = conditions: MAPPIT configuration: N-N; pair source set: screen_1
# CG33096 = conditions: MAPPIT configuration: N-N; pair source set: Finley_Y2H
# CG15514 = conditions: MAPPIT configuration: N-N
# 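Note: HEK293T cells with Epo stimulation, STAT-responsive firefly luciferase reporter, fold induction versus unstimulated cells divided by the larger fold induction of two negative controls lacking either bait or prey.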
binder,measurement,setting,value
B1,MAPPIT interaction score,CG1532,-0.121
same,MAPPIT interaction score,CG7560,0.327
B2,MAPPIT interaction score,CG15347,-1.12
B3,MAPPIT interaction score,CG15347,3.73
B4,MAPPIT interaction score,CG15369,0.935
same,MAPPIT interaction score,CG32548,0.0886
B5,MAPPIT interaction score,CG15443,0.896
same,MAPPIT interaction score,Gs1,0.522
same,MAPPIT interaction score,Mpp6,-0.193
B6,MAPPIT interaction score,CG15449,0.0825
same,MAPPIT interaction score,CG5946,0.206
same,MAPPIT interaction score,PHDP,0.248
same,MAPPIT interaction score,Prim2,3.38 (active)
B7,MAPPIT interaction score,CG15482,-0.138
same,MAPPIT interaction score,CG33096,0.0624
B8,MAPPIT interaction score,CG15514; pair source set: screen_1,2.16
same,MAPPIT interaction score,CG15514; pair source set: screen_2,1.63
